Screening results (PubChem BioAssay)
Rows were chosen to be rich in hits. Some 10% of all compounds tested hit in one or more screens of this group.
G9a inh – G9a (human) methyltransferase inhibition; 350,000 tested, 8.8% active; Potency, µM (top dose mostly 102 µM), inactives show at the highest dose activity, negative = inhibition, actives largely listed as inhibitors; G9a H3K9 monomethylation, AlphaScreen, 2 h; note: % is set by controls: 0 for no effect and ±100 for the full control effect; nearly all actives have a fitted effect of over 75% in size
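Step 1: enzyme (final 20 nM) with compound, 15 min RT. Step 2: substrate peptide 500 nM and SAM 20 uM, 2 h RT. Step 3: anti-H3K9me1 antibody and AlphaScreen beads, 10 min, then plate read.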
BAZ2B block – blocks human BAZ2B; Q9UIF8; AlphaScreen BAZ2B-H3K14Ac peptide displacement; Potency, µM (doses to about 114 µM), for the others: at the top dose activity change, negative = inhibition, hits mostly inhibitors; 360,000 tested, 4.4% active; AID 504333; note: % is set by controls: 0 for no effect and ±100 for the full control effect; nearly all actives have a fitted effect of over 60% in size
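AlphaScreen luminescence quantifies BAZ2B engagement of H3K14Ac peptide; the protein and biotinylated peptide are both at 50 nM final, buffer PBS pH 7.4 with 0.01% Tween-20, all steps at room temperature.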
JMJD2A Tudor inh – JMJD2A Tudor domain (human) inhibition; AlphaScreen JMJD2A-Tudor / H3K4me3 peptide binding; AID 504339; Potency, µM (top dose mostly 114 µM), without a hit: at the highest dose activity change, negative = inhibition, hits mostly inhibitors; 390,000 tested, 4.4% active; note: % is set by controls: 0 for no effect and ±100 for the full control effect; nearly all actives have a fitted effect of over 50% in size
Target sequence (O75164 whole entry, looked up, the tested form may be a part): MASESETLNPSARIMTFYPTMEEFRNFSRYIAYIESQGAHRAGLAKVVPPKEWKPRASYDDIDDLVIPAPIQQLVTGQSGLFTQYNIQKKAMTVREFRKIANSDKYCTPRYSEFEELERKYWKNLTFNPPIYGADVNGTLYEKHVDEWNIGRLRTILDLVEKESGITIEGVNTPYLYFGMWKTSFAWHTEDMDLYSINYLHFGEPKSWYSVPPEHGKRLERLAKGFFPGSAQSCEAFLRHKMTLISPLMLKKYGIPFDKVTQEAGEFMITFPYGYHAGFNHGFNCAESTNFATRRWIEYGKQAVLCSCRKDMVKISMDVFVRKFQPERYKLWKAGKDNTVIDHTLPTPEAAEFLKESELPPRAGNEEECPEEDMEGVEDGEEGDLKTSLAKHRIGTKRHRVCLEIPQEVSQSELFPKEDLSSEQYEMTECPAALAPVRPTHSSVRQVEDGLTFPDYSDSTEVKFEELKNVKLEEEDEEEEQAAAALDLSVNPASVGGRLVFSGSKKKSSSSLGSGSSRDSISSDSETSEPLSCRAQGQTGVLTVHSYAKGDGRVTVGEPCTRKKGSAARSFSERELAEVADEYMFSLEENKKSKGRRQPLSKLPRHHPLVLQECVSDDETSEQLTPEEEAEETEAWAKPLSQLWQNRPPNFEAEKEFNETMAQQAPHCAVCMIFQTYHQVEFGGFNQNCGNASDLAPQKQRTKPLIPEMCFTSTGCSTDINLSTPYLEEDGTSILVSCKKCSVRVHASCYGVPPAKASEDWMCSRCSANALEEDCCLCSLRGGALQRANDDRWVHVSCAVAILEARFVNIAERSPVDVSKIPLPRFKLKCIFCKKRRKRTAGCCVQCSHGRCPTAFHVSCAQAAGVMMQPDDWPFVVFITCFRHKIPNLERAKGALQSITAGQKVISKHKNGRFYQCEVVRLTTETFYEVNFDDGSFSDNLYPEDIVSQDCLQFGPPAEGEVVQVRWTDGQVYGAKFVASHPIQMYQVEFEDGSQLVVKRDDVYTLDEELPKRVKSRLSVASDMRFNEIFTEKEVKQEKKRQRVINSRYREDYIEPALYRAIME
GLS inhibitor – inhibitors of human glutaminase (GLS); O94925; GLS enzymatic activity, qHTS titration; Potency, µM (top dose mostly 45.5 µM), for inactives: at the highest dose activity change, negative = inhibition, hits mostly inhibitors; 410,000 tested, 0.21% active; AID 624170; note: % is set by controls: 0 for no effect and ±100 for the full control effect
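Coupled fluorescence readout: glutamate oxidase/HRP/Amplex Red detect glutamate formed by hKGA from L-glutamine (1 mM solution added). Buffer 45 mM KH2PO4 pH 8.2, 0.02% Tween-20; reads at t0 and 30 min RT.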
HP1b chromo inh – inhibitors of HP1-beta chromodomain binding to methylated histone tails; Potency, µM (doses to about 114 µM), for inactives: at the top dose activity change, negative = inhibition, actives largely listed as inhibitors; 390,000 tested, 0.56% active; P83916; AlphaScreen HP1-beta / biotin-H3K9me3 peptide binding; note: nearly all actives have a fitted effect of over 70% in size
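HP1-beta protein (50 nM final) preincubated 30 min at room temperature with biotinylated H3(1-18)K9me3 peptide (50 nM) in PBS pH 7.4, 0.01% Tween-20, then compound added for 30 min. AlphaScreen streptavidin donor/nickel chelate acceptor beads (10 ug/mL final), 30 min dark, luminescence read.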
L3MBTL1 block – L3MBTL1 (human) inhibition | Q9Y468 | AlphaScreen L3MBTL1–H3K9me1 peptide binding | Potency, µM (doses to about 57.1 µM), inactives show at the highest dose activity, negative = inhibition, hits mostly inhibitors | 230,000 tested, 0.66% active | AID 485360; note: % is set by controls: 0 for no effect and ±100 for the full control effect; nearly all actives have a fitted effect of over 60% in size
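L3MBTL1 (50 nM) pre-complexed 30 min with biotinylated H3(1-15)K9me1 peptide (75 nM), then compounds added for 30 min at room temperature; AlphaScreen streptavidin donor/nickel chelate acceptor beads (10 ug/mL final) read after 30 min dark incubation.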
Starred values were filed as active, the others as inactive; ? = inconclusive; . = no result shown; [ ] = remark or other dose. Calls come from the whole dose curve; as a rule, active = well fitted curve in the direction sought with a large enough effect; inconclusive = small, poorly fitted or top-dose-only effect, or another doubt; inactive = no such curve, though single readings can be large; an effect the other way counts as inactive or inconclusive. Potency is the fitted concentration of half-maximal effect.

SMILES | G9a inh | BAZ2B block | JMJD2A Tudor inh | GLS inhibitor | HP1b chromo inh | L3MBTL1 block
Cc1ccc(OCCCCNC2CCCC(C)C2C)c(C)c1 (stereo unspecified) | 13µM* | 22µM* | 20µM* | -11% | ? | -6%
Cc1cccc(N2CCN(CC(O)COc3ccc4ccccc4c3)CC2)c1 (stereo unspecified) | . | . | -10% | -1% | -3%[57 µM] | .
Nc1nc(NCc2ccc(F)cc2)c2[nH]cnc2n1 | . | . | -11% | . | 33% | .
CCCCN(C(=O)CSc1nnc(-c2ccccc2)n1C)c1c(N)n(Cc2ccccc2)c(=O)[nH]c1=O | 10µM* | 1% | -12% | 2% | 20% | 7%
CCCCNC(=O)C1CCN(Cc2ccc(OCc3ccccc3)c(OC)c2)CC1 | 14µM* | ? | 22µM* | 5% | -21% | 0%
C=CCOc1ccc(/C=C/C(=O)OCC(=O)NCc2cccc(OC)c2)cc1 | -4%[2.33 µM] | 11% | 1% | 4% | 23% | 7%
CCOc1ccc(Cl)cc1/C=N/O | 9%[59 µM] | -3% | -3% | 0% | 24% | -1%
CNc1c(C(=O)O)ccc2c1C(=O)c1ccccc1C2=O | 14µM* | 35µM* | -31% | 1% | 45µM* | -15%
Cc1cccc2sc(N(CCCN(C)C)C(=O)c3ccc(S(=O)(=O)N4CCc5ccccc5C4)cc3)nc12 | . | -18% | -28% | 0% | 3% | .
O=C(O)c1cccc(Nc2nc(-c3ccc([N+](=O)[O-])cc3)nc3ccccc23)c1 | ? | 56µM* | -30% | -11% | 12% | .
CC(O)CNC(=O)C(=O)Nc1c2c(nn1-c1ccc(Cl)cc1)CSC2 (stereo unspecified) | ? | 0% | -17% | 0% | -11% | .
O=C(NCC1CCCO1)c1nn2c(C(F)(F)F)cc(-c3cccs3)nc2c1Br (stereo unspecified) | 20% | 6% | -10% | 4% | 14% | .
COc1ccc(C2c3ccccc3Oc3ncn(CCN4CCOCC4)c(=N)c32)cc1OC (stereo unspecified) | . | . | -35% | . | . | .
Cc1c(Cl)c(-c2n[nH]c(=S)n2-c2ccc(F)cc2)nn1C | ? | -5% | 45µM* | 14% | 27% | -3%
COc1ccc(N(CC(=O)Nc2cccc(C(C)=O)c2)S(=O)(=O)c2ccccc2)c(OC)c1 | 3.2µM* | ? | -12% | 11% | 23% | .
O=[N+]([O-])c1ccccc1S(=O)(=O)Oc1ccc(C(=S)N2CCOCC2)cc1 | 28µM* | -27% | ? | -4% | ? | -2%
CN1c2ccccc2C(=O)N2CCc3c([nH]c4ccccc34)C21 (stereo unspecified) | . | . | -12% | . | -5% | .
O=C(NNC(=S)Nc1cccc2ccccc12)c1cccc(Br)c1 | ? | -35% | -36% | 21% | ? | .
CCC(CC)C(=O)Nc1cccc(C(=O)NCc2ccco2)c1 | ? | 56µM* | ? | -15% | 16% | ?
COc1cccc(CN2CCN(Cc3cc(OC)c(OC)cc3OC)CC2)c1 | 45µM* | 20µM* | 1.6µM* | 76% | 18µM* | .
CCOc1cc(C(=O)NCc2ccc3c(c2)CCN3C(=O)CC)cc(OCC)c1OCC | -5%[59 µM] | 1% | -4% | 7% | 40% | .
CCOc1ccccc1C(=O)OCC(=O)Nc1ccc(N2CCCCC2)cc1 | ? | 4% | -50%[57.1 µM] | 42% | ? | .
CCOC(=O)C1=C(N)Oc2cc(O)ccc2C1c1ccccc1 (stereo unspecified) | 3%[0.501 µM] | 11% | -33% | 4% | 0% | -2%[2.29 µM]
CN(C)/N=C/c1ccc(Sc2ccccc2[N+](=O)[O-])o1 | 25µM* | 20µM* | 40µM* | 26% | 35µM* | ?
COc1ccc(-c2cccc(NS(=O)(=O)c3ccc(C)s3)c2)nn1 | 5%[59 µM] | -1% | -4% | -10% | 28%[57 µM] | .
SMILES | G9a inh | BAZ2B block | JMJD2A Tudor inh | GLS inhibitor | HP1b chromo inh | L3MBTL1 block
c1cc(CN2CCN(C3CCCCCC3)CC2)ccn1 | 1.8µM* | . | 20µM* | 1% | ? | 3%
Cc1ccc(C2C(C(=O)c3cc4ccccc4o3)=C(O)C(=O)N2CCN2CCOCC2)o1 (stereo unspecified) | ? | ? | 89µM* | -23% | 10% | -2%
Cc1cc(C)cc(-n2cnc3cc(C(=O)NC4CCCCCC4)ccc32)c1 | -27%[59 µM] | -14% | -34% | -13% | 8% | .
Cc1ccc(N2CCN(C(=O)c3nn(C)c4c3CSc3ccccc3-4)CC2C)cc1 (stereo unspecified) | -1%[59 µM] | 3% | -10% | 0% | 10% | .
CC1CCN(C(=O)c2[nH]cnc2C(=O)NCC(=O)OCc2ccccc2)CC1 | ? | -35% | -25% | 3% | 4% | -12%
Cc1ccc2nc(SCC(=O)Nc3ccc(C)c([N+](=O)[O-])c3)[nH]c2c1 | 11µM* | ? | -25% | 0% | 1% | -14%
COc1cc(CN2CCN(Cc3ccccc3C(F)(F)F)CC2)cc(OC)c1OC | -18%[2.33 µM] | 20µM* | 0.79µM* | 4% | 25µM* | .
CCOC(=O)c1nnc2ccnn2c1N | ? | -3% | 89µM* | -1% | 2% | 2%
Cc1cc(C)cc(NC(=O)[C@H](NC(=O)[C@@H]2Cc3ccccc3CN2)c2ccccc2)c1 | 79µM* | -26% | -15% | -2% | 15% | .
Cc1cc(C)c2sc(N(CCCN(C)C)C(=O)c3ccc(S(=O)(=O)N4CCc5ccccc5C4)cc3)nc2c1 | 22µM* | -20% | . | . | . | -11%
Cc1ccccc1OCC(=O)Nc1ccccc1OCc1cc(=O)n2ccccc2n1 | 1%[59 µM] | 8% | 1% | 7% | 32%[57 µM] | .
CN1C(=O)/C(=C2/C=Cc3ccccc3N2CCCS(=O)(=O)O)SC1=S | ? | 45µM* | ? | 30% | ? | .
N=C1Sc2ccccc2C2=NCCCN12 | 0.11µM* | . | . | . | . | .
Cc1cccc(-c2nsc(SCC(=O)Nc3nccs3)n2)c1 | 10µM* | -5% | ? | -15% | -8% | -3%
CSc1nsc(SC)c1C(N)=O | 8% | 1% | -28% | -3% | 0% | 0%
O=C(NNS(=O)(=O)c1cccc(Cl)c1Cl)c1cccc(S(=O)(=O)N2CCOCC2)c1 | 32µM* | 3% | ? | 17% | 8% | 6%
S=C(Nc1ccc(Cl)c(Cl)c1)N1CCCC1 | 19% | 3% | -15% | -6% | 15% | .
